Source: PubChem BioAssay (NCI)
This is part of a sample that, as a whole, favours compounds with a hit. Of some 83,000 tested, about 20% had one in any assay.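 Single-dose data. Exposure time 48 hours. Values below 10 considered active.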 Values without a mark were called inactive. Active and inactive are the calls of the source.

What was measured:
Test in all cases: NCI-60 one-dose screen, 48 h (100 = growth as untreated, 0 = no growth, -100 = all killed)
Settings in all cases: 10 µM unless noted
HCT-15 colon = test system: HCT-15 colon
HT29 colon = test system: HT29 colon
SNB-75 CNS = test system: SNB-75 CNS
SNB-19 CNS = test system: SNB-19 CNS
U251 CNS = test system: U251 CNS
PC-3 prostate = test system: PC-3 prostate
SK-MEL-5 melanoma = test system: SK-MEL-5 melanoma
UACC-62 melanoma = test system: UACC-62 melanoma
LOX IMVI melanoma = test system: LOX IMVI melanoma
SK-MEL-28 melanoma = test system: SK-MEL-28 melanoma

Row | SMILES | growth (HCT-15 colon) | growth (HT29 colon) | growth (SNB-75 CNS) | growth (SNB-19 CNS) | growth (U251 CNS) | growth (PC-3 prostate) | growth (SK-MEL-5 melanoma) | growth (UACC-62 melanoma) | growth (LOX IMVI melanoma) | growth (SK-MEL-28 melanoma)
1 | S=C(NCCc1ccccc1)Nc1ccc(OCc2nc3ccc(Cl)cc3[nH]2)cc1 | 4.3% (active) | 32.2% | 33.4% | 46.7% | 16% | 39.8% | 40.8% | 34.5% | -46.3% (active) | 48%
2 | O=C(Nc1nc2ccccc2s1)Nc1ccccc1Cl | 94.3% | 98.5% | 20.4% | 70.4% | 55.7% | 85.3% | 95.3% | 93.8% | 79.4% | 102%
3 | CC(C)(C)C(=O)C1CC(C#N)=C2C=Cc3c(ccc4ccccc34)N21 (stereo not given) | 88.3% | 90.4% | -5.13% (active) | 60.1% | 75.2% | 80% | 91.1% | 91.1% | 95.5% | 106%
4 | O=C1NC(=NC23CC4CC(CC(C4)C2)C3)N/C1=C\c1ccc2ncccc2c1 | -12% (active) | 1.49% (active) | -66.3% (active) | 5.85% (active) | -63.7% (active) | -48.1% (active) | -9.19% (active) | 23.6% | -76.9% (active) | -3.01% (active)
5 | S=C(Nc1ccc(OCc2nc3ccc(Cl)cc3[nH]2)cc1)NC1CCCCC1 | -63.4% (active) | -47.2% (active) | 10.7% | 10% | -48.1% (active) | 17.6% | -96.6% (active) | -12.7% (active) | -100% (active) | 0.982% (active)
6 | O=C(NNC(=O)c1ccc(OCc2nc3ccc(Cl)cc3[nH]2)cc1)Nc1ccc(Cl)c(Cl)c1 | 98.9% | 67.2% | 111% | 20.2% | -1.4% (active) | 63.3% | 56.5% | 62.7% | 40% | 8.8% (active)
7 | CCOC(=O)/C(F)=C/C1CC1C1CCN(C(=O)OC(C)(C)C)CC1 (stereo not given) | 89.2% | 77.9% | 93.9% | 96.5% | 99.8% | 96.3% | 69.3% | 93.6% | 103% | 119%
8 | Cc1ccc(C2CC(c3ccc(NC(=O)Nc4ccccc4)cc3)=NN2c2ccc(S(N)(=O)=O)cc2)cc1 (stereo not given) | -68% (active) | -62% (active) | -68.1% (active) | -99.8% (active) | -96.1% (active) | -59% (active) | -96.6% (active) | -96.2% (active) | -100% (active) | -99.7% (active)
9 | O=C(Nc1nc2ccc([N+](=O)[O-])cc2s1)Nc1ccc(Cl)cc1Cl | 49.1% | 64.7% | -24.4% (active) | 46.6% | 11.4% | 47.3% | 27.5% | 56% | 34.8% | 79.5%
10 | Fc1ccc(Nc2nnc(-c3c[nH]c4ccccc34)o2)cc1 | 66.7% | 102% | 88.9% | 85% | 84.8% | 70.8% | 91.4% | 77.8% | 72.2% | 106%
11 | Clc1ccc2c(NCCNC34CC5CC(CC(C5)C3)C4)ccnc2c1 | -82% (active) | -50.8% (active) | -74.9% (active) | -54.2% (active) | -61.8% (active) | -5.27% (active) | -96% (active) | -89.9% (active) | -91.5% (active) | -93.5% (active)
12 | COc1ccccc1NC(=O)c1ccc(NC(=O)CCl)s1 | -50.8% (active) | -66.1% (active) | 35.9% | 42.1% | -51.2% (active) | -46.7% (active) | -23.3% (active) | -83.2% (active) | -93.4% (active) | 1.77% (active)
13 | Cn1cc(-c2cc(N)n3nc(-c4c[nH]c5ccccc45)cc3n2)c2ccccc21 | -68.5% (active) | -68.2% (active) | -46.8% (active) | -88.7% (active) | -93.1% (active) | -50.2% (active) | -92.5% (active) | -96.5% (active) | -78.2% (active) | -98.8% (active)
14 | Cc1ccc(C(=O)C[n+]2cccc3c4ccccc4ccc32)cc1 | 56.8% | 12.5% | 43% | 25.9% | 17.8% | 18.7% | -88.8% (active) | 32.2% | -24.2% (active) | 44.5%
15 | O=C(c1ccc(O)cc1)C1[C@H](c2ccccc2Br)[C@@H](c2ccccc2)NC12C(=O)Nc1ccccc12 (stereo not given in full) | 34.7% | -7.42% (active) | 36.8% | 58.5% | 7.5% (active) | 18.2% | 28.1% | 31.9% | 5.24% (active) | 59.3%
16 | CN1C(=O)C(O)(CC(=O)c2cc3ccccc3oc2=O)c2ccccc21 (stereo not given) | 94.7% | 104% | 107% | 93.3% | 97.2% | 92.4% | 100% | 86.8% | 87.9% | 107%
17 | Clc1ccc(-c2nc3c4c(-c5ccccc5)c(-c5ccccc5)n(Cc5ccccc5)c4ncn3n2)cc1 | 13.6% | -2% (active) | -23.1% (active) | 8.49% (active) | 15.1% | -1.48% (active) | -94.6% (active) | 11.7% | 11.9% | 36.2%
18 | Cn1cc(-c2cc(N)n3nc(-c4c[nH]c5ccc(Cl)cc45)cc3n2)c2cc(Br)cnc21 | -80.2% (active) | -72% (active) | -24.4% (active) | 2.78% (active) | -73.9% (active) | -52.4% (active) | -57% (active) | -59.6% (active) | -93.3% (active) | -25.9% (active)
19 | O=C(N/N=C/c1c[nH]c2ccccc12)Nc1ccccc1Cl | 7.73% (active) | -24.2% (active) | 5.18% (active) | 32.8% | 13.7% | 26.5% | -38.6% (active) | 11.4% | -45.1% (active) | 39.7%
20 | COC(=O)c1cc(C(=O)C(C)(C)C)n2c3ccccc3c3ccccc3c12 | 65.6% | 99.4% | 84.1% | 109% | 97% | 59.2% | 88.6% | 66.7% | 91.1% | 99.2%
21 | COc1ccc(Nc2ncnc3sc4c(c23)CCN(Cc2ccccc2)C4)cc1 | 74.9% | 98.1% | 89.2% | 90.8% | 88.9% | 68.8% | 70.4% | 43.5% | 52.2% | 99.8%
22 | O=C(c1ccc(O)cc1)C1[C@H](c2ccc(Cl)cc2)[C@@H](c2ccccc2)NC12C(=O)Nc1ccc(Br)cc12 (stereo not given in full) | -67% (active) | -68.1% (active) | -13% (active) | -2.97% (active) | -62% (active) | -16% (active) | -93.3% (active) | -40% (active) | -100% (active) | -5.57% (active)
23 | COc1cc(CNC(=O)C[C@H](C)CCC=C(C)C)ccc1OCc1cn(-c2cccc(C(F)(F)F)c2)nn1 | 56.8% | 96.6% | 65.2% | 97.2% | 51% | 82.5% | 78.8% | 72.1% | 80.7% | 91.6%
24 | CN(C)c1nc(NCCNS(=O)(=O)c2ccc(C(=O)/C=C/c3ccccc3)cc2)nc(N2CCOCC2)n1 | -45.3% (active) | 3.67% (active) | 73.2% | 77% | 44% | 59.6% | 83.5% | 72.8% | -63.1% (active) | 88%
25 | COc1sc(/C=N/NC(=O)c2[nH]c3ccc(Br)cc3c2-c2ccccc2)cc1Cl | -26.2% (active) | -52.8% (active) | 42% | -46% (active) | -40.7% (active) | 4.59% (active) | -91.1% (active) | -30.6% (active) | -91.7% (active) | -33.1% (active)
